Assay results taken from the supplement of paper PMC6555819.

Columns and labels:
Assay in all cases: PBM binding z-score (relative to random genomic background probes); higher = stronger binding; sequences stand for … in GC…GCGATTGACAGCGTAGAATGAAGG
[1] = test system: FXR:RXRa (NR concentration 270 nM, RXRa partner concentration 90 nM)
Procedure, shortened: (§1)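 Ligand-free nuclear receptor dimers were bound for 1 h to custom Agilent 4×180K protein-binding microarrays. Detection used antibodies against each partner (one per run). Binding z-scores rest on regression-normalized fluorescence, with random background probes as the reference.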

[2] = test system: LXRa:RXRa (NR concentration 270 nM, RXRa partner concentration 90 nM)
Procedure, shortened: as §1

[3] = test system: LXRa homodimer (NR concentration 270 nM)
Procedure, shortened: as §1

[4] = test system: LXRb:RXRa (NR concentration 270 nM, RXRa partner concentration 90 nM)
Procedure, shortened: as §1

[5] = test system: LXRb homodimer (NR concentration 270 nM)
Procedure, shortened: as §1

[6] = test system: PPARa:RXRa (NR concentration 270 nM, RXRa partner concentration 90 nM)
Procedure, shortened: as §1

[7] = test system: PPARg:RXRa (NR concentration 180 nM, RXRa partner concentration 90 nM)
Procedure, shortened: as §1

[8] = test system: PPARg:RXRa 270nM:90nM, anti-RXR (NR concentration 270 nM, RXRa partner concentration 90 nM)
Procedure, shortened: as §1

[9] = test system: PPARg:RXRa 30nM:10nM, anti-RXR (NR concentration 30 nM, RXRa partner concentration 10 nM)
Procedure, shortened: as §1

[10] = test system: PPARg:RXRa 90nM:30nM, anti-RXR (NR concentration 90 nM, RXRa partner concentration 30 nM)
Procedure, shortened: as §1

[11] = test system: PPARg:RXRa DBDmut IVT, anti-RXR (DBD mutation: RXRa K156A/R161A, NR concentration 270 nM, RXRa partner concentration 90 nM)
Procedure, shortened: as §1

[12] = test system: PPARg:RXRa IVT, anti-PPARg (NR concentration 270 nM, RXRa partner concentration 90 nM)
Procedure, shortened: as §1

[13] = test system: PPARg DBDmut:RXRa IVT, anti-PPARg (DBD mutation: PPARg1 K132A/R137A, NR concentration 270 nM, RXRa partner concentration 90 nM)
Procedure, shortened: as §1

[14] = test system: PPARg DBDmut IVT, anti-PPARg (DBD mutation: PPARg1 K132A/R137A, NR concentration 270 nM)
Procedure, shortened: as §1

[15] = test system: PPARg homodimer (NR concentration 180 nM)
Procedure, shortened: as §1

[16] = test system: PXR:RXRa (NR concentration 270 nM, RXRa partner concentration 90 nM)
Procedure, shortened: as §1

[17] = test system: PXR homodimer (NR concentration 270 nM)
Procedure, shortened: as §1

[18] = test system: RARa:RXR (NR concentration 270 nM, RXRa partner concentration 90 nM)
Procedure, shortened: as §1

[19] = test system: RARa homodimer (NR concentration 270 nM)
Procedure, shortened: as §1

[20] = test system: RARb:RXRa (NR concentration 270 nM, RXRa partner concentration 90 nM)
Procedure, shortened: as §1

Sequence | PBM binding z-score [1] | PBM binding z-score [2] | PBM binding z-score [3] | PBM binding z-score [4] | PBM binding z-score [5] | PBM binding z-score [6] | PBM binding z-score [7] | PBM binding z-score [8] | PBM binding z-score [9] | PBM binding z-score [10] | PBM binding z-score [11] | PBM binding z-score [12] | PBM binding z-score [13] | PBM binding z-score [14] | PBM binding z-score [15] | PBM binding z-score [16] | PBM binding z-score [17] | PBM binding z-score [18] | PBM binding z-score [19] | PBM binding z-score [20]
CCGGCTAGGTCATGGTCAGCTAATCTACAGTATG | 3.61 | 2.64 | 0.191 | 1.89 | 0.207 | 3.42 | 1.86 | 2.4 | 0.212 | 1.38 | 3.44 | 2.65 | -0.0629 | -0.269 | 2.5 | 1.4 | -0.16 | 2.53 | 0.954 | 3.91
TAATATAGGTAATACAGGTGAAAGTCGGCATCTA | 0.455 | 1.04 | 0.599 | 0.603 | 0.797 | 2.57 | 3.18 | 3 | 2 | 2.17 | 5.72 | 5.56 | 2.44 | 1.91 | 1.32 | 0.362 | 0.607 | 0.476 | 1.83 | 0.621
CATACAGGGTCAGCTAGGCTAGAGTAGGGACGGC | 4.44 | 2.68 | -0.0896 | 2.06 | -0.0361 | 4.12 | 3.06 | 2.93 | 0.539 | 2.03 | 1.19 | 2.32 | 0.769 | 0.0787 | 1.21 | 1.85 | -0.333 | 2.72 | 0.409 | 3.96
GCATATAGGTGATACAAGGTGAAAGTCCGATTGT | 1.98 | 0.421 | -0.185 | 0.234 | -0.213 | 2.26 | 1.73 | 2.17 | 0.808 | 1.33 | 5.22 | 4.28 | 0.633 | 0.787 | 0.568 | 0.71 | -0.00117 | 1.11 | 0.474 | 0.893
TCATATATGTAAAAGGTGAAAGTCGGTGTGGTAA | 0.511 | 1.25 | -0.0169 | 1.75 | 0.0133 | 3.72 | 5.15 | 6.15 | 5.45 | 7 | 2.46 | 2.83 | 0.873 | 0.794 | 1.98 | 1.21 | -0.143 | 1.85 | 1.14 | 1.9
ACTAGCCGGCCAAGGGTCACTCAAGATTAGTCCG | 2.41 | 2.53 | 0.141 | 2.59 | -0.832 | 3.81 | 5.6 | 5.62 | 3.35 | 5.18 | -0.188 | 2.25 | -0.122 | -1.13 | 0.922 | 3 | -0.135 | 3.82 | -0.211 | 3.41
CCGAATGGGGCAAAGGTTACCATACTCAGTACGA | 1.99 | 1.85 | 0.278 | 2.51 | -0.456 | 4.58 | 9.1 | 7.67 | 7.02 | 7.87 | 2.16 | 4.5 | 0.22 | 0.313 | 1.22 | 2.57 | 0.114 | 3.86 | 0.85 | 2.46
